Compound activity: PubChem BioAssay, National Center for Advancing Translational Sciences (NCATS)
VP16 counter: Gal4-VP16 reporter inhibition counter-screen; Drosophila S2 Gal4-VP16 UAS-luciferase, luminescence, 20 h; Potency, µM (top dose mostly 53.6 µM), inactives show top-dose activity, negative = inhibition, most hits filed as inhibitors; 310,000 compounds, 3.5% hits; AID 2546;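 note: Gal4-VP16 expression switched on by copper sulfate through the metallothionein promoter; % is set by controls: 0 for no effect and ±100 for the full control effect; nearly all actives have a fitted effect of over 50% in size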
RORgamma inh: blocks mouse ROR gamma transcriptional activity; Drosophila S2 Gal4-RORgamma UAS-luciferase reporter, 20 h; Potency, µM (titrated, usually from 53.6 µM), inactives show at the highest dose activity change, negative = inhibition, hits mostly inhibitors; 310,000 compounds, 5.4% hits; note: % is set by controls: 0 for no effect and ±100 for the full control effect; nearly all actives have a fitted effect of over 60% in size
Target sequence (P51450 whole entry, looked up, the tested form may be a part): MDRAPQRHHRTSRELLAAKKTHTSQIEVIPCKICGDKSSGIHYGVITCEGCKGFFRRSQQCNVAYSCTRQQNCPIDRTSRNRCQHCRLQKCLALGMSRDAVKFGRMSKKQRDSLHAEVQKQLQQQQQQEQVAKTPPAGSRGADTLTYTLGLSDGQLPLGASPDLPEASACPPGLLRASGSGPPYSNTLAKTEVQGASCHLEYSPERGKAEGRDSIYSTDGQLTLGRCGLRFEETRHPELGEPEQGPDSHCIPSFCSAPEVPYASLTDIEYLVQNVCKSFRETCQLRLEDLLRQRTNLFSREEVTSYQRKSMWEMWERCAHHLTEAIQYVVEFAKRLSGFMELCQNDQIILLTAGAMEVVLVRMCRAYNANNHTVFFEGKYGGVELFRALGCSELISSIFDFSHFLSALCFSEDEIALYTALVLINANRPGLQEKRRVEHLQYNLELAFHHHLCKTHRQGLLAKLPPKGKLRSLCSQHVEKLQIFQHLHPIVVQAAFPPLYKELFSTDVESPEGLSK
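Drosophila S2 cells stably expressing Gal4-DBD/mouse RORγ fusion under metallothionein promoter plus UAS-luciferase; compound 1 h, then 700 uM CuSO4 induction for 20 h at ambient temperature; inhibition read as reduced luminescence.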
SW480 rereplic: DNA re-replication induction in SW480 cells; Potency, µM (doses to about 46.1 µM), for inactives: at the highest dose re-replication activation, hits mostly activators; AID 624297; SW480 DNA re-replication, Hoechst DNA content imaging, 48 h; 340,000 compounds, 1.8% hits; note: % of control where 0% means no effect; nearly all actives have a fitted effect of over 55% in size
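Cells (250 per well) received 23 nL compound or DMSO by pin tool and were kept 48 hr at 37 C, 5% CO2. Nuclei were then stained with Hoechst for 40 min and scanned for DNA content.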
MCF10A rereplic: inducers of DNA re-replication in MCF 10A breast cells; MCF 10A DNA re-replication, Hoechst nuclear intensity, 48 h; Potency, µM (series often up to 46.1 µM), inactives show at the highest dose activity, positive = re-replication, most hits filed as activators; 350,000 compounds, 2.9% hits; AID 624296; note: % of control where 0% means no effect; nearly all actives have a fitted effect of over 50% in size
KB-V1 MDR tox: KB-V1 MDR subline cytotoxicity | KB-V1 MDR cells viability, CellTiter-Glo, 72 h | Potency, µM (highest dose often 46.1 µM), actives largely listed as cytotoxic | 400,000 compounds, 3.4% hits | AID 1347076; note: % is set by controls: 0 for no effect and ±100 for the full control effect; nearly all actives have a fitted effect of over 60% in size
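KB-V1, DMEM (no phenol red) + 10% FBS; cpd pin-transferred, titration series; 72 h, 37 degrees C; CellTiter-Glo, luminescence. Data normalized, curve-fit.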
KB-3-1 tox: KB-3-1 parental cell cytotoxicity; KB-3-1 viability, CellTiter-Glo ATP luminescence, 72 h; Potency, µM (doses to about 46.1 µM), usual class: cytotoxic; 400,000 compounds, 1.4% hits; AID 1347075; note: % is set by controls: 0 for no effect and ±100 for the full control effect; nearly all actives have a fitted effect of over 60% in size
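Luminescent ATP read-out (CellTiter-Glo) measures survival of drug-naive KB-3-1 cells after 72 h compound exposure at 37 °C. Titration series was screened from lowest to highest concentration, with DMSO vehicle plates as background controls.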
* = called active by the depositor; i = inactive; ? = inconclusive; . = not tested or not shown; [ ] = dose if it differs, or a comment. Only some compounds are listed: those with a hit (about 10% of all), similar ones and a draw of the others. Calls come from the whole dose curve; as a rule, active = well fitted curve in the direction sought with a large enough effect; inconclusive = small, poorly fitted or top-dose-only effect, or another doubt; inactive = no such curve, though single readings can be large; an effect the other way counts as inactive or inconclusive. Potency is the fitted concentration of half-maximal effect.

SMILES | VP16 counter | RORgamma inh | SW480 rereplic | MCF10A rereplic | KB-V1 MDR tox | KB-3-1 tox
CC1=NN(c2ccccc2)C(=O)/C1=C/c1c(O)n(-c2ccc(F)cc2)[nH]c1=O | -17% | -6% | ? | -11% | 7.3µM* | 21µM*
Cn1c(=O)n(C)c2cc(/C=N/NC(=O)c3ccncc3)ccc21 | -11% | -29% | . | . | . | .
COc1cccc([C@H](O)Cn2cc(-c3cccc(CON=C(C)C)c3)nn2)c1 | -5%[10 µM] | -4%[10 µM] | . | . | . | .
COc1ccc(OCCn2ccnc2)cc1 | -11% | -1% | -27% | 10% | i | i
S=C(NCC1CCCO1)Nc1ccc(Nc2ccccc2)cc1 (centres undefined) | ? | ? | ? | -10% | ? | i
Cc1ccc(NC(=O)c2c(Cl)n(C)c3ccccc23)cc1 | 3% | 11% | ? | ? | 6.5µM* | ?
COc1cccc(CNC(=O)CCn2nc(C)c3c(C)n(-c4ccccc4)nc3c2=O)c1 | . | . | . | . | i | i
O=C(NCc1ccc2c(c1)CCN2C(=O)c1ccccc1)c1ccc(Br)o1 | . | . | . | . | i | i
COc1cc(Cn2c(N)c(C#N)c3nc4ccccc4nc32)cc(OC)c1 | 8% | 1% | 8.2µM* | 4.6µM* | i | i
CC(C)C[C@@H](CC(=O)N[C@@H](CCCN)CC(=O)N[C@@H]1CCNC[C@H]1C(=O)N[C@H](CC(=O)N[C@@H](CCC(=O)O)CC(=O)O)Cc1c[nH]c2ccccc12)NC(=O)[C@@H]1CCCC[C@H]1N | -5% | 0% | . | . | . | .
Cc1c(P(=S)(c2ccccc2)c2ccccc2)[n+]2ccccc2n1C/C=C/c1ccccc1 | . | . | . | . | i | 10µM*
c1ccc(N/N=C(\Cc2nc3ccccc3[nH]2)c2ccccc2)cc1 | ? | -16%[10 µM] | 15% | ? | i | i
Cc1ccc(NC(=O)CSc2ccc(-c3ccccn3)nn2)cc1 | -15% | -15% | -2% | 3% | ? | i
Cc1nc(SCC(=O)Nc2nc3ccccc3s2)c(C#N)c(C)c1C | ? | 0.35µM* | 5.8µM* | 6.5µM* | i | ?
Cc1csc2nc3cc(C(N)=O)ccc3c(=O)n12 | -17% | -3% | -43% | -5% | ? | i
CCCCn1c(SCc2ccccc2C#N)nc2c(sc3ccccc32)c1=O | . | . | . | . | i | i
Cc1cccc(C)c1N1CCN(C(c2cc3ccccc3o2)c2nnnn2C(C)(C)C)CC1 (centres undefined) | . | . | . | . | 2.6µM* | 5.8µM*
Cc1cccc(N2CCN(C(=O)c3[nH]c(C(F)(F)F)nc3-c3ccccc3)CC2)c1C | . | . | . | . | ? | 2.3µM*
c1ccc2c(-n3ccnc3)nc(-c3ccoc3)nc2c1 | -19% | -41% | . | . | . | .
O=C(Nc1ccc(Br)cc1)c1cc(S(=O)(=O)N2CCc3ccccc32)ccc1F | . | . | . | . | i | i
Cc1ccc(NC(=S)NCc2ccc3c(c2)OCO3)cc1 | 16µM* | 13µM* | -3% | 1% | i | i
C#C[C@@]1(O)CC[C@@H]2[C@@H]3CCC4=CC(=O)CC[C@@H]4[C@H]3CC[C@]21CC | 4%[17 µM] | 2%[16.9 µM] | . | . | . | .
O=C(N/N=C/C=C/c1ccccc1)c1cc2c(ccc3ccccc32)o1 | ? | 7.1µM* | 12µM* | ? | ? | ?
CC(C)CC(C(=O)OCC(=O)N1CCN(c2ccccc2)CC1)N1C(=O)c2ccccc2C1=O (centres undefined) | . | . | -2% | 1% | 16µM* | i
O=C(C=C=Nc1ccccc1)C(=O)N=C=Cc1ccccc1 | 7.1µM* | 4µM* | ? | 4.6µM* | i | i
SMILES | VP16 counter | RORgamma inh | SW480 rereplic | MCF10A rereplic | KB-V1 MDR tox | KB-3-1 tox
COc1ccc(NC(=O)CCC(=O)c2cccs2)cc1Cl | 18% | 28% | 10% | 1% | i | i
COc1cc(-n2c(N)c(C(=O)NCc3ccco3)c3nc4ccccc4nc32)cc(OC)c1OC | 12% | ? | 12µM* | 9.2µM* | i | i
COc1cccc(CNC(=O)CCc2c(C)nc3c(c2C)c(=O)n(C)c(=O)n3C)c1 | . | . | . | . | i | i
CSc1nc(Oc2ccc3ccccc3c2)c2sccc2n1 | -20% | 8% | 21µM* | ? | ? | 5.2µM*
CNC(=O)C1C(=S)NC(N)=C(C#N)C1c1ccccc1 (centres undefined) | ? | ? | 3.3µM* | ? | i | i
CCOc1cccc(C(=O)Nc2ccc(N3CCCC3)cc2)c1 | -6% | ? | ? | 6% | i | ?
CCn1cc(C(=O)NCC(OC)OC)c(=O)c2cc(S(=O)(=O)N3CCC(C)CC3)ccc21 | 7% | 1% | 9% | ? | i | 13µM*
Cc1cc(NCc2ccccc2)nc(-c2ccccc2O)n1 | -2% | ? | -4% | ? | 16µM* | ?
COc1ccc(S(=O)(=O)NCCc2nnc3ccc(SCC(=O)Nc4ccc(C(F)(F)F)cc4)nn23)cc1 | . | . | . | . | i | i
COc1ccc(N2CCN(C(=O)c3ccc(Oc4ccc(C(F)(F)F)cn4)cc3)CC2)cc1 | ? | ? | 1% | 5% | ? | ?
Cc1ccc(C)c(-n2c(-c3cccnc3)n[nH]c2=S)c1 | -7%[10 µM] | 10µM* | -6% | 23% | i | i
Clc1cnc(N/N=C/c2cccs2)c(Cl)c1 | ? | 7.9µM* | 1%[9.22 µM] | 0% | ? | ?
Cc1cc(C)c(S(=O)(=O)n2ccc3ccccc32)c(C)c1 | -9% | -1% | 19% | ? | ? | 23µM*
CCOC(=O)c1c(NC(=O)CSc2nnc(C)s2)sc2c1CCCCC2 | 8% | 2% | -7% | 4% | i | i
CC(=O)c1ccc(N2CCN(C(=O)c3ccc4c(c3)OCO4)CC2)cc1 | 1% | ? | -8% | 5% | . | .
Cc1ccc(NC(=O)COc2ccc(N(C)C(=O)C(C)(C)C)cc2)cc1S(=O)(=O)N1CCCCC1 | . | . | 7% | -2% | 18µM* | 16µM*
Cn1nc(SCc2ccccc2)c(=O)n(C(c2ccccc2)c2ccccc2)c1=O | . | . | 1% | 1% | 21µM* | ?
COc1ccc(-c2nc3cnc(N(C)C)nc3n(CCC#N)c2=O)cc1 | 6% | -4% | . | . | . | .
Cc1ccc(NS(=O)(=O)c2ccc(NC(=O)c3ccc(Br)o3)cc2)c(C)c1 | ? | ? | 4% | ? | 18µM* | 21µM*
